# PubChem BioAssay (Tox21)
# Inconclusive results are not listed. Active and inactive are the calls of the source. Calls come from the whole dose curve; as a rule, active = well fitted inhibition curve with a large enough effect in the repeat runs; inconclusive = weak or mixed curves; inactive = flat fitted curve, though single readings scatter.
# Assay: qHTS assay to identify small molecule HDAC inhibitors (AID 1259364); note: nearly all actives have a fitted effect of over 45% in size; for activity change, negative = inhibition: top concentration of the series differs between compounds
# Conditions: HCT-116 HDAC-Glo I/II luminescence, 2 h; series mostly up to 92.4 µM; activity change, negative = inhibition: at the top concentration
# Description: U.S. Tox21 Program National Center for Advancing Translational Sciences [NCATS] NIH Chemical Genomics Center [NCGC] U.S. Environmental Protection Agency [EPA] National Institutes of Environmental Health Sciences [NIEHS] National Toxicology Program [NTP] U.S. Food and Drug Administration [FDA] Tox21 Assay Overview: Histone deacetylases (HDACs) are a group of epigenetic enzymes that regulate gene expression by histone deacetylation. HDACs are capable of introducing epigenetic modifications and such aberrations contribute to the onset and progression of several human diseases, thus making HDACs a popular therapeutic target. For identifying endogenous class I/II HDAC inhibitors a homogenous, luminogenic HDAC I/II cell based assay was used to measure the relative activity of class I and II HDACs from cells. Wild type HCT-116 cells were used to screen Tox21 libraries for identifying class I/II HDAC inhibitors.
# Tox21 Assay Protocol Summary: HCT-116 cells were dispensed at 1,500 per well in 5uL of culture medium into white solid bottom 1536-well plates (Greiner Bio-One, Monroe, NC) using a Multidrop Combi (Thermo Scientific, Waltham, MA) dispenser. The assay plates were incubated at 37 C and 5% CO2 for an overnight, and then 23nL of compounds dissolved in DMSO and positive control were transferred using a Pintool station (Wako, San Diego, CA). The assay plates were incubated at 37C and 5% CO2 for 2hr. After compound treatment, 4uL of HDAC-Glo reagent (Promega Corporation, Madison, WI) was added to each well of the assay plates using Flying Reagent Dispenser (FRD, Aurora Discovery, San Diego, CA) and incubated the assay plates at room temperature for 30min. The luminescence signal was quantified using a ViewLux plate reader (Perkin Elmer, Shelton, CT).
# % is set by controls: 0 for no effect and ±100 for the full control effect; potency is the fitted concentration of half-maximal effect.
SMILES,"activity change, negative = inhibition",Potency
CCOC(=O)OC(=O)OCC,2.12% (inactive),
C=Cc1ccc(O)c(OC)c1,-8.21% (inactive),
C=CC(=O)O[C@H]1C[C@@H]2CC[C@@]1(C)C2(C)C,3.11% (inactive),
COc1cc2ncnc(Nc3cccc(Cl)c3)c2cc1OC,-7.18% [at 19 µM] (inactive),
Cc1cc(F)ccc1-c1cc(N2CC[C@@H](O)[C@H]2CO)ncc1N(C)C(=O)C(C)(C)c1cc(C(F)(F)F)cc(C(F)(F)F)c1,12.5% (inactive),
O=C1OC(=O)c2cc(-c3ccc4c(c3)C(=O)OC4=O)ccc21,-0.849% (inactive),
Nc1cccnc1N,1.03% (inactive),
CCOC=C(C(=O)OCC)C(=O)OCC,-1.06% (inactive),
CC1=C(/C=C/C(C)=C/C=C/C(C)=C\C(=O)O)C(C)(C)CCC1,-4.89% (inactive),
CCCC(=O)c1cc(O)c(O)cc1O,-11.6% (inactive),
N#Cc1nc(Cl)c(Cl)c(Cl)c1Cl,-8.47% (inactive),
O=C(O)C[C@H](O)C[C@H](O)/C=C/c1c(C2CC2)nc2ccccc2c1-c1ccc(F)cc1,-0.0181% [at 19 µM] (inactive),
CC1=CC[C@@H](C(C)(C)O)CC1,0.672% (inactive),
CC(C)c1ccc2sc3ccccc3c(=O)c2c1,,1720 nM (active)
c1ccc2occc2c1,-0.76% (inactive),
CCCCCCCC1CCC(=O)O1 (stereo not given),-10.1% (inactive),
CCCCCCCC/C=C\CCCCCCCC(=O)N(CCO)CCO,-1.55% (inactive),
CCCC(C)C=O (stereo not given),8.44% (inactive),
O=C(O)CN(CCCN(CC(=O)O)CC(=O)O)CC(=O)O,1.25% [at 19 µM] (inactive),
C=C(C)CCO,2.06% (inactive),

SMILES,"activity change, negative = inhibition",Potency
CCN(CC)c1ccc(C=O)cc1,-1.4% (inactive),
COCCC(=O)OC,-2.25% (inactive),
O=C1C=CC(=O)N1c1cccc(N2C(=O)C=CC2=O)c1,-21.3% (inactive),
CCn1c2ccccc2c2ccccc21,1.51% (inactive),
Nc1cc([N+](=O)[O-])ccc1Cl,-2.26% (inactive),
Oc1ccc(C2(c3ccc(O)c(C4CCCCC4)c3)CCCCC2)cc1C1CCCCC1,18.8% (inactive),
S=C1NC=NC2N=CNC12 (stereo not given),9.72% (inactive),
O=C(Nc1ccc([N+](=O)[O-])cc1)Nc1ccc([N+](=O)[O-])cc1 (tested in a mixture with another compound),-13.8% [at 42.5 µM] (inactive),
CCCCCCCCCC[N+](C)(CCCCCCCCCC)CCC[Si](OC)(OC)OC,2.93% (inactive),
COc1ccc2ccccc2c1,-1.32% (inactive),
O=C1CCCCCCCCCCCCCC1,0.376% (inactive),
CC/C(=C(/c1ccc(O)cc1)c1ccc(OCCN(C)C)cc1)c1ccccc1,2.35% [at 42.5 µM] (inactive),
c1ccc2cc3c4ccccc4c4ccccc4c3cc2c1,-4.54% (inactive),
NCc1ccco1,-1.44% (inactive),
COc1cc(/C=C/C(=O)CC(=O)/C=C/c2ccc(O)c(OC)c2)ccc1O,-15.6% (inactive),
CCCCCCCCSCc1cc(C)c(O)c(CSCCCCCCCC)c1,-1.12% (inactive),
CCc1cccc(CC)c1,0.377% (inactive),
C=C[Si](C)(C)Cl,3.64% [at 8.39 µM] (inactive),
Oc1ccc2c(c1)CCC2,4.71% (inactive),
Clc1ccc2c(Cl)ccnc2c1,-0.773% (inactive),
